About 83,000 compounds went through this panel and 20% of them were active in at least one assay; those are over-represented in the sample as a whole.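 Step 1: grow cells in 96-well plates. Step 2: add test compound at a single concentration. Step 3: incubate 48 h. Step 4: record percent growth.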 Unmarked numbers belong to inactive results. Active and inactive are the calls of the source. Rule for the calls: active = growth percent below 10; inactive = the rest.
What was measured:
Assay in all cases: NCI-60 one-dose screen, 48 h (100 = growth as untreated, 0 = no growth, -100 = all killed)
Settings in all cases: 10 µM unless noted
[1] = tested on: HCT-15 colon
[2] = tested on: HT29 colon
[3] = tested on: SNB-75 CNS
[4] = tested on: SNB-19 CNS
[5] = tested on: U251 CNS
[6] = tested on: PC-3 prostate
[7] = tested on: SK-MEL-5 melanoma
[8] = tested on: UACC-62 melanoma
[9] = tested on: SK-MEL-28 melanoma
[10] = tested on: LOX IMVI melanoma

| Compound | growth [1] | growth [2] | growth [3] | growth [4] | growth [5] | growth [6] | growth [7] | growth [8] | growth [9] | growth [10] |
| --- | --- | --- | --- | --- | --- | --- | --- | --- | --- | --- |
| COc1cccc(CNc2ncnc3c2ncn3C2OC(CO)C(O)C2O)c1O (stereo not given) | 4.06% (active) | 26.5% | -12.4% (active) | 31.2% | 12.6% | 15.7% | 14.4% | 6.74% (active) | 29% |  |
| C#Cc1ccc(NC(=O)c2ccc(/C=C/C(=O)c3nccn3C)cc2)cc1 | -44.4% (active) | -17.3% (active) | -98.3% (active) | -78.9% (active) | -67% (active) | -56.2% (active) | -94.3% (active) | -50.7% (active) | -30.7% (active) | -93% (active) |
| O=C(c1ccc(-c2nc(CSc3nc4ccccc4s3)no2)cc1)N1CCSCC1 | 68.5% | 40.8% | 91.9% | 87.7% | 61.6% | 63.5% | 24.6% | 59.9% | 96.6% |  |
| N#CC1=C(c2ccc(Cl)cc2)Nc2c(c(-c3ccc(Cl)cc3)nn2-c2ccccc2)C12C(=O)Nc1ccc(Cl)cc12 (stereo not given) | 18.4% | 32.4% | 19% | 24.4% | 25.3% | 21.5% | 78.7% | 54.6% | 79.6% |  |
| COC(=O)CCC(=O)C(=O)OC | 16.6% [10 mM] | -9.41% [10 mM] (active) | 19% [10 mM] | 12.6% [10 mM] | 3.32% [10 mM] (active) | -5.82% [10 mM] (active) | 64% [10 mM] | -52.8% [10 mM] (active) | -1.85% [10 mM] (active) |  |
| COc1cc(CNS(=O)(=O)c2ccc(C)cc2)ccc1OCc1cn(-c2ccc(Br)cc2)nn1 | 103% | 105% | 87% | 104% | 101% | 92.2% | 97.8% | 94.3% | 99.7% |  |
| O=S(=O)(Nc1ccc(Cl)cc1)c1ccc(-c2cnc(C3CC3)o2)cc1 | 27.9% | 15.4% | -11.9% (active) | 30% | 24.4% | 24.2% | 15.2% | 17.3% | 61.4% |  |
| CCCCCCCCCCCCCCCCCCOc1ccccc1CC(=O)NCC[N+]1(C)CCCC1 | 93.9% | 8.69% (active) | 45% | 35.2% | 6.79% (active) | 4.91% (active) | 73% | 43.2% | 84.2% |  |
| CCn1cc(C(=O)N/N=C/c2cccs2)c(=O)c2cc(F)c(N3CCNC(C)C3)c(F)c21 (stereo not given) | 25% | -76.7% (active) | 88.5% | 73% | 53.3% | 76.3% | 69.8% | 96.5% | 89.9% |  |
| c1cnc2[nH]cc(-c3csc(-c4cn(CCCN5CCOCC5)c5ccccc45)n3)c2c1 | 14% | 7.69% (active) | 20.1% | 56.8% | 32.9% | 19.6% | 38% | 65.5% | 65.3% |  |
| CC(=O)n1nc(C(=O)OC(C)C)c2cc(C)c(C)cc21 | 90.9% | 97.8% | 80.7% | 98.5% | 86.3% | 74.2% | 92% | 97.6% | 114% | 97% |
| CC1(C)CCC(S(=O)(=O)c2ccc3c(c2)/C(=N\O)c2cc(S(=O)(=O)N4CCC(O)(c5cccc(C(F)(F)F)c5)CC4)ccc2-3)CC1 | 16.3% | -80.1% (active) | -98.2% (active) | -81.9% (active) | -98.6% (active) | -71.5% (active) | -92.7% (active) | -84.9% (active) | -71.7% (active) |  |
| Cn1cc(-c2csc(-c3c[nH]c4ccc(Br)cc34)n2)c2cnccc21 | -78.9% (active) | -70% (active) | -95.8% (active) | -85.5% (active) | -85.8% (active) | -79.5% (active) | -67.7% (active) | -90.6% (active) | -93.6% (active) |  |
| CS(=O)(=O)Nc1cc(-c2ccc3ncnc(Nc4c(Cl)ccc5c4OCO5)c3c2)cnc1Cl | -18% (active) | -12.9% (active) | -19.5% (active) | -4.15% (active) | -30.4% (active) | 2.75% (active) | -93% (active) | -52% (active) | -6.42% (active) |  |
| Cc1cccc2c1NC(=O)C2(c1ccc(O)cc1)c1ccc(O)cc1 | 49.3% | 79.2% | 23.1% | 102% | 90.1% | 38.9% | 96.5% | 83.8% | 106% |  |
| Cc1ccc(S(=O)(=O)N2CCCC2CO)cc1 (stereo not given) | 95% | 88.5% | 68.1% | 98.9% | 98.1% | 75.6% | 98.4% | 104% | 163% | 86.3% |
| CC(C)(C)n1cc(-c2ccnc(NCCNS(=O)(=O)c3cccc(F)c3)c2)c(-c2ccccc2)n1 | 62.5% | 41.4% | 85.2% | 89.3% | 67.5% | 80.3% | 72.3% | 81.7% | 102% |  |
| COc1ccc2c3c([nH]c2c1)C(=O)c1nc(C)ccc1C3=O | 22.3% | 74.9% | -4.19% (active) | 46.1% | 45.6% | 45.7% | -95.1% (active) | -29.3% (active) | 83.7% |  |
| COc1ccc(C2=Nc3c/c(=C\c4c(O)[nH]c5ccc(Cl)cc45)ccc3=N2)cc1 | 22.5% | -13.9% (active) | 36.2% | 65% | 42% | 37% | 34.7% | 48.1% | 35.6% |  |
| Fc1cc(F)cc(C(c2c[nH]c3ccccc23)c2c[nH]c3ccccc23)c1 | 79.5% | 99.1% | 106% | 104% | 101% | 67.1% | 88.2% | 84.9% | 101% |  |
| COc1ccc(/C=C2\C(=O)N=C3N2NC(c2cc(Br)ccc2O)C=C(C)N3c2ccccc2)cc1 (stereo not given) | 103% | 106% | 99% | 93.8% | 93.8% | 92.1% | 97% | 90.6% | 99.1% |  |
| COc1ccc(-c2nc(/C=C3\SC(=NCc4ccccc4)NC3=O)c3ccccn23)cc1 | 0.0387% (active) | -70.4% (active) | -46.8% (active) | 16% | -43.6% (active) | 13.7% | -78.4% (active) | -49.7% (active) | -43.9% (active) |  |
| COc1ccc(OC)c(C(=O)/C=C/c2cc3c(c(OC)c2OC)OCO3)c1 | 47.3% | 60.3% | 52% | 71.5% | 50.4% | 61.8% | 68.4% | 55.4% | 89.7% |  |
| O=c1oc2c(cnc3ccccc32)cc1-c1ccsc1 | 107% | 113% | 89% | 94.6% | 93.3% | 90.5% | 96.8% | 94.8% | 106% |  |
| CC(=O)c1cc(O)c2ccccc2c1O | 98.9% | 111% | 70.7% | 100% | 98.2% | 85.7% | 86.4% | 101% | 137% |  |
| O=C1c2cccc(NCCN=Cc3cc(O)ccc3O)c2C(=O)c2c(NCCN=Cc3cc(O)ccc3O)cccc21 | 23.2% | -22.1% (active) | -22% (active) | -22.4% (active) | -43.8% (active) | -38.4% (active) | 4.84% (active) | 5.11% (active) | -30.9% (active) |  |
| Fc1ccc(-c2nn(-c3ccccc3)cc2-c2nc3ccccc3o2)cc1 | 33.9% | 99.6% | 119% | 67.3% | 33.4% | 51.6% | 57.9% | 74.9% | 108% |  |
| O=C(N/N=C/c1ccc(F)cc1)c1ccc(C(F)(F)F)nc1Nc1cccc(C(F)(F)F)c1 | 0.43% (active) | 1.2% (active) | 0.243% (active) | 18.4% | -41% (active) | -1.21% (active) | -30.6% (active) | -6.64% (active) | 12.7% |  |
